Measured values taken from publication PMC7862700, “An all-to-all approach to the identification of sequence-specific readers for epigenetic DNA modifications on cytosine”.

How the values were obtained:
Experiment in all cases: DAPPL (digital affinity profiling via proximity ligation, sequencing); 10 mM Tris-HCl pH 7.5, 50 mM NaCl, 1 mM DTT, 4% glycerol, room temperature, 30 min; GST-TFs on glutathione beads, 16-mer random dsDNA library, 0.1% formaldehyde crosslink after washing; high values mean tight binding
Conditions in all cases: protein: recombinant; tags: N-terminal GST; dsDNA, one strand shown
FLI1 = target: T1, FLI1 (Homo sapiens, UniProt Q01543 1-452)
T1 sequence: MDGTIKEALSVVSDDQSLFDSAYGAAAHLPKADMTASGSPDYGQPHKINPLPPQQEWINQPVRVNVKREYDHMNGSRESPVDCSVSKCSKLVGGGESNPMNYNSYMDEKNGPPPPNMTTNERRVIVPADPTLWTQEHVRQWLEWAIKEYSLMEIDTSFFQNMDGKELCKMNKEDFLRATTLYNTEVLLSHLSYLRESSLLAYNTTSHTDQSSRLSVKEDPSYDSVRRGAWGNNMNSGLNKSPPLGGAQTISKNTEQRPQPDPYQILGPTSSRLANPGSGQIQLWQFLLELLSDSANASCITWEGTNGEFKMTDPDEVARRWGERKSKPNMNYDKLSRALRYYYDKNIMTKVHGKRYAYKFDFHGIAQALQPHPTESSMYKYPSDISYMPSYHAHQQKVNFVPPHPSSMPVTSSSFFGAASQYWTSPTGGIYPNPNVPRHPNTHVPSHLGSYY
In short: (§1)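 The binding signal reported is, for every hexamer, its read frequency for a factor over its read frequency for the tag-only sample. Reads came from pools of yeast-expressed, GST-fused human transcription factors on glutathione beads, barcoded with DNA and mixed with that sample, which were incubated with 200 nmole of a random double-stranded 16-mer DNA library in Tris/NaCl/DTT/glycerol buffer at room temperature for 30 min. After washing, the pools were crosslinked with 0.1% formaldehyde, proximity-ligated with BsaI/T4 ligase for 1 h at 37 °C, PCR-amplified and sequenced on an Illumina NextSeq500.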

ELK1 = target: T2, ELK1 (Homo sapiens, UniProt P19419 1-428)
T2 sequence: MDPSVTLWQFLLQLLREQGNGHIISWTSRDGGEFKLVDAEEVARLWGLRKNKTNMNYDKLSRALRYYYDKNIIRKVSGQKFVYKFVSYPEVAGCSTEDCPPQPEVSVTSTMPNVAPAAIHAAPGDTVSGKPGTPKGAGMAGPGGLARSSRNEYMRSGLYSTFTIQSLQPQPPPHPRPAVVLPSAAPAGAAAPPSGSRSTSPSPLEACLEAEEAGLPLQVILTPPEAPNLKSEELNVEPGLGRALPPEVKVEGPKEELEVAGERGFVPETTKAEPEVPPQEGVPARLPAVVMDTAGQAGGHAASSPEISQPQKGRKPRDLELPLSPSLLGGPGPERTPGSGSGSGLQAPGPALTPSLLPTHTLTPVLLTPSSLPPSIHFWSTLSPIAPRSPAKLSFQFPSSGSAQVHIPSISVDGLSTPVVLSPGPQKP
In short: as §1

GABPA = target: T3, GABPA (Homo sapiens, UniProt Q06546 1-454)
T3 sequence: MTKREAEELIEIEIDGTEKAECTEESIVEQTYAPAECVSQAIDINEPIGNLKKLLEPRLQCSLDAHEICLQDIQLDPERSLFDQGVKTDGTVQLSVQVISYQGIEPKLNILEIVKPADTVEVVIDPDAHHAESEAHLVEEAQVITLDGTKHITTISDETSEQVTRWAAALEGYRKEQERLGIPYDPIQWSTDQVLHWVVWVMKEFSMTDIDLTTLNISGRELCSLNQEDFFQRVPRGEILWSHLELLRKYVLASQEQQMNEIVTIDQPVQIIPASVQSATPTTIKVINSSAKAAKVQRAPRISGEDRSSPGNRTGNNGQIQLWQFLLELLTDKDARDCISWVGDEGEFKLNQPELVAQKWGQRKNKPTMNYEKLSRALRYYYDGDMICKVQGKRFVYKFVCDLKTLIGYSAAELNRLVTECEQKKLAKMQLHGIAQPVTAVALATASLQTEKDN
In short: as §1

ERG = target: T4, ERG (Homo sapiens, UniProt P11308 1-479)
T4 sequence: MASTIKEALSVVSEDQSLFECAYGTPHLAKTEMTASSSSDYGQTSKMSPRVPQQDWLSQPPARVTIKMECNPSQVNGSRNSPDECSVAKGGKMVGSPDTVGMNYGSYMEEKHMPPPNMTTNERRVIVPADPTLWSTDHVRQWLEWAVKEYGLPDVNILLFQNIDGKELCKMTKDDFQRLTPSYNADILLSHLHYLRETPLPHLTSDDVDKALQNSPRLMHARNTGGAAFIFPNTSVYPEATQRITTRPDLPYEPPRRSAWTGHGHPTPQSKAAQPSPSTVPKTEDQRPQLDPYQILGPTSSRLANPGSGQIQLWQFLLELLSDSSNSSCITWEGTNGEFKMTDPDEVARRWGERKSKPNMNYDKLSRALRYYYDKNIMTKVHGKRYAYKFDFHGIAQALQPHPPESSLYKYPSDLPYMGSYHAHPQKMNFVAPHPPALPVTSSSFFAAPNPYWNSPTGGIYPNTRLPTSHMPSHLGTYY
In short: as §1

ELF1 = ELF1 (Homo sapiens, UniProt P32519 1-619)
ELF1, sequence (P32519 whole entry): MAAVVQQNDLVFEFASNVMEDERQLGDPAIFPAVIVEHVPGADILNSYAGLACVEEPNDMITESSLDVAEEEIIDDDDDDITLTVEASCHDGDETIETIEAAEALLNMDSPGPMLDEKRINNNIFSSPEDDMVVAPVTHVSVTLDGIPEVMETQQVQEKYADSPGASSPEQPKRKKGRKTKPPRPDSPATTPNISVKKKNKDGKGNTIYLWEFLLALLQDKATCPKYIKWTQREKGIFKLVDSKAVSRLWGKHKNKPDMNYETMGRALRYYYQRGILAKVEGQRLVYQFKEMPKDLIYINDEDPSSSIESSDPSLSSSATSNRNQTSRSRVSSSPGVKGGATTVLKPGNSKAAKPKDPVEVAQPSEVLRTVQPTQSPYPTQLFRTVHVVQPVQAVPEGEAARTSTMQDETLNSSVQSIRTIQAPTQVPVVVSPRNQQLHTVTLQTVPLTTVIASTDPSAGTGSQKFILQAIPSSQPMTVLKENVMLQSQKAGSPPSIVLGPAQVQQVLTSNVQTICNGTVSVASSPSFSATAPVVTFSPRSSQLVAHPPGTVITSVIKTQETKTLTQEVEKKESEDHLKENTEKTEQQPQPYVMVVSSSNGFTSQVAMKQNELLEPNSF
In short: as §1

EHF = target: T5, EHF (Homo sapiens, UniProt Q9NZC4 1-300)
T5 sequence: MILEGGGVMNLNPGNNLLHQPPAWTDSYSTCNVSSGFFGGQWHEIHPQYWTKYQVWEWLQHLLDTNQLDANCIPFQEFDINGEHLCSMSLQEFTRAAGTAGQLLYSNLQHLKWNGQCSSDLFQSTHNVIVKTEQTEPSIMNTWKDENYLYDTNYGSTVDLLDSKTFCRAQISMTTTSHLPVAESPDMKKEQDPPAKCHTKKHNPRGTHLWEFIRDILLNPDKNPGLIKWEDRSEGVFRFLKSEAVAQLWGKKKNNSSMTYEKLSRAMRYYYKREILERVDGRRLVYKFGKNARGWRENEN
In short: as §1

SPI1 = SPI1 (Homo sapiens, UniProt P17947 1-270)
In short: as §1

SPIB = SPIB (Homo sapiens, UniProt Q01892 1-262)
SPIB, sequence (Q01892 whole entry): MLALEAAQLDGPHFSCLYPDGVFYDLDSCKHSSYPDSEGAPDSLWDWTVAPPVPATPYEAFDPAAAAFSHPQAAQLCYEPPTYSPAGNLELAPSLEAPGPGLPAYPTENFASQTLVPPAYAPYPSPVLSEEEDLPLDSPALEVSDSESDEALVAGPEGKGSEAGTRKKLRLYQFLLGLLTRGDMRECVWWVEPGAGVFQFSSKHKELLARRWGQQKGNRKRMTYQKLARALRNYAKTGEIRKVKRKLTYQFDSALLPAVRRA
In short: as §1

ELK3 = target: T6, ELK3 (Homo sapiens, UniProt P41970 1-407)
T6 sequence: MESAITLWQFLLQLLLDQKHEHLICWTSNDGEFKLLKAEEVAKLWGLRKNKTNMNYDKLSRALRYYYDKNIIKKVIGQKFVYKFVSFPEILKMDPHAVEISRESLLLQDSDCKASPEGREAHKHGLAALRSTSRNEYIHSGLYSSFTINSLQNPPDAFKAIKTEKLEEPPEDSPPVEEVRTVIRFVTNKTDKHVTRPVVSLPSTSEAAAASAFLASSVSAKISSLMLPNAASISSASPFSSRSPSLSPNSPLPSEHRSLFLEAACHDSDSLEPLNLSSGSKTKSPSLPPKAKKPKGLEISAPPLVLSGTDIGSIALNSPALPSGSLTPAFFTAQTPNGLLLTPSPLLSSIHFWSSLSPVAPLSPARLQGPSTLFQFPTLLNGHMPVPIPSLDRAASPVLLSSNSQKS
In short: as §1

Sequence | binding signal (FLI1) | binding signal (ELK1) | binding signal (GABPA) | binding signal (ERG) | binding signal (ELF1) | binding signal (EHF) | binding signal (SPI1) | binding signal (SPIB) | binding signal (ELK3)
ATGTTC | 1.19 fold enrichment (6-mer frequency, TF over GST control) | 1.28 fold enrichment (6-mer frequency, TF over GST control) | 1.18 fold enrichment (6-mer frequency, TF over GST control) | 1.21 fold enrichment (6-mer frequency, TF over GST control) | 1.21 fold enrichment (6-mer frequency, TF over GST control) | 1.34 fold enrichment (6-mer frequency, TF over GST control) | 1.2 fold enrichment (6-mer frequency, TF over GST control) | 1.22 fold enrichment (6-mer frequency, TF over GST control) | 1.14 fold enrichment (6-mer frequency, TF over GST control)
GCTCTA | 1.17 fold enrichment (6-mer frequency, TF over GST control) | 1.09 fold enrichment (6-mer frequency, TF over GST control) | 1.11 fold enrichment (6-mer frequency, TF over GST control) | 1.24 fold enrichment (6-mer frequency, TF over GST control) | 1.13 fold enrichment (6-mer frequency, TF over GST control) | 1.23 fold enrichment (6-mer frequency, TF over GST control) | 1.04 fold enrichment (6-mer frequency, TF over GST control) | 1.09 fold enrichment (6-mer frequency, TF over GST control) | 1.09 fold enrichment (6-mer frequency, TF over GST control)
TATCGA | 1.36 fold enrichment (6-mer frequency, TF over GST control) | 1.28 fold enrichment (6-mer frequency, TF over GST control) | 1.32 fold enrichment (6-mer frequency, TF over GST control) | 1.36 fold enrichment (6-mer frequency, TF over GST control) | 1.36 fold enrichment (6-mer frequency, TF over GST control) | 1.35 fold enrichment (6-mer frequency, TF over GST control) | 1.34 fold enrichment (6-mer frequency, TF over GST control) | 1.25 fold enrichment (6-mer frequency, TF over GST control) | 1.34 fold enrichment (6-mer frequency, TF over GST control)
TAAAAA | 1.27 fold enrichment (6-mer frequency, TF over GST control) | 1.13 fold enrichment (6-mer frequency, TF over GST control) | 1.36 fold enrichment (6-mer frequency, TF over GST control) | 1.26 fold enrichment (6-mer frequency, TF over GST control) | 1.26 fold enrichment (6-mer frequency, TF over GST control) | 1.29 fold enrichment (6-mer frequency, TF over GST control) | 1.53 fold enrichment (6-mer frequency, TF over GST control) | 1.35 fold enrichment (6-mer frequency, TF over GST control) | 1.32 fold enrichment (6-mer frequency, TF over GST control)
CTTGCG | 1.44 fold enrichment (6-mer frequency, TF over GST control) | 1.42 fold enrichment (6-mer frequency, TF over GST control) | 1.32 fold enrichment (6-mer frequency, TF over GST control) | 1.35 fold enrichment (6-mer frequency, TF over GST control) | 1.39 fold enrichment (6-mer frequency, TF over GST control) | 1.41 fold enrichment (6-mer frequency, TF over GST control) | 1.34 fold enrichment (6-mer frequency, TF over GST control) | 1.4 fold enrichment (6-mer frequency, TF over GST control) | 1.44 fold enrichment (6-mer frequency, TF over GST control)
GATCTT | 1.29 fold enrichment (6-mer frequency, TF over GST control) | 1.33 fold enrichment (6-mer frequency, TF over GST control) | 1.32 fold enrichment (6-mer frequency, TF over GST control) | 1.35 fold enrichment (6-mer frequency, TF over GST control) | 1.23 fold enrichment (6-mer frequency, TF over GST control) | 1.22 fold enrichment (6-mer frequency, TF over GST control) | 1.19 fold enrichment (6-mer frequency, TF over GST control) | 1.36 fold enrichment (6-mer frequency, TF over GST control) | 1.29 fold enrichment (6-mer frequency, TF over GST control)
TCTGCA | 1.42 fold enrichment (6-mer frequency, TF over GST control) | 1.4 fold enrichment (6-mer frequency, TF over GST control) | 1.31 fold enrichment (6-mer frequency, TF over GST control) | 1.25 fold enrichment (6-mer frequency, TF over GST control) | 1.3 fold enrichment (6-mer frequency, TF over GST control) | 1.27 fold enrichment (6-mer frequency, TF over GST control) | 1.33 fold enrichment (6-mer frequency, TF over GST control) | 1.41 fold enrichment (6-mer frequency, TF over GST control) | 1.48 fold enrichment (6-mer frequency, TF over GST control)
